Cav32 inh: human Cav3.2 channel inhibition, primary screen; O95180; Cav3.2-expressing cells, Fluo-4 calcium fluorescence FDSS; hits give low values; B-score at 10 µM; 100,000 compounds, 4% hits; AID 449739;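 active = single-dose well whose peak fluorescence ratio is a statistical outlier from its plate by either plate-standardised score or position-corrected B-score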
CYP2C9 inhib: blocks human cytochrome P450 2C9; P11712; CYP2C9 Supersomes, luciferin-H conversion, luminescence; inhibition, % at 5 µM; 96,000 compounds, 20% hits;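 active = blocking of liver enzyme CYP2C9 beyond about 50% at 5 µM, limit read from the data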
Target sequence (P11712 whole entry, looked up): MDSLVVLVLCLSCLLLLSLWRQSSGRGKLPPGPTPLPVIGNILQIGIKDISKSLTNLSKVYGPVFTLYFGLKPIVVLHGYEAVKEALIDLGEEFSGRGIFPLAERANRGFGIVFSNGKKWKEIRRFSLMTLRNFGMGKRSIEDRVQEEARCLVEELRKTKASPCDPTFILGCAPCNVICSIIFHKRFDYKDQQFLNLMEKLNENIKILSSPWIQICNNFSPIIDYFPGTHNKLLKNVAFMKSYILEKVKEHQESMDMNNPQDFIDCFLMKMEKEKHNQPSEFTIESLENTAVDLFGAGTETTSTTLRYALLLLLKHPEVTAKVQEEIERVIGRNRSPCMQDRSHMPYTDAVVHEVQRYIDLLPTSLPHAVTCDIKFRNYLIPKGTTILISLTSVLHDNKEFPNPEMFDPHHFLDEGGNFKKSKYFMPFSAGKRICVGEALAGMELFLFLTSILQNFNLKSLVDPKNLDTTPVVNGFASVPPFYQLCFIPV
CYP2C19 inh: inhibitors of human CYP2C19; P33261; CYP2C19 Supersomes, luciferin-H EGE luminescence, 30 min; inhibition, % at 5 µM; 96,000 compounds, 21% hits; AID 778;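 active = CYP2C19 inhibition above a set limit at 5 µM in the primary screen, cut at about 50% in these data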
CYP2C9 activ: increases human cytochrome P450 2C9 activity. P11712. activation factor at 5 µM. recombinant CYP2C9, luciferin-H conversion, luminescence; hits give high values; factor 1 = untreated enzyme, 0 = blocked. 96,000 compounds, 1.4% hits;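 active = activation factor of 2 or more for CYP2C9 at a 5 µM dose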
CYP2C19 activ: activators of human cytochrome P450 2C19 | P33261 | recombinant CYP2C19, luciferin-H EGE luminescence; hits give high values; 0 = fully inhibited enzyme, 1 = untreated enzyme | activation factor at 5 µM | 96,000 tested, under 10 active | AID 1025;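 active = activation factor of at least 2 at 5 µM in the primary screen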
Of the large screens only hits and unclear results are named; the others gave an inactive call. This is a sample that favours compounds with a hit; in the whole collection about 27% have one here.

COc1ccc(NC(=O)c2nc3nc(C)cc(C(F)F)n3n2)cc1OC	none
CN(C)CCCOC(=O)c1ccccc1Cl	none
Cc1nc(-c2ccccc2O)n(-c2ccccc2)n1	CYP2C9 inhib 68, CYP2C19 inh 53
CCN(CC)S(=O)(=O)c1cccc(C(=O)N[C@H](C(=O)OCC(=O)Nc2ccccc2)C(C)C)c1	Cav32 inh -9.2, CYP2C9 inhib 99, CYP2C19 inh 93
O=C(CN(c1ccccc1)S(=O)(=O)c1ccccc1)NCCSc1nc2ccccc2s1	none (no result: CYP2C9 inhib, CYP2C19 inh, CYP2C9 activ, CYP2C19 activ)
CCOc1cccc(C(=O)NC2CCCCC2)c1	CYP2C19 inh 68
Cc1cccc(OCC(=O)Nc2ccc3c(c2)OCCO3)c1	CYP2C9 inhib 58, CYP2C19 inh 70
O=C1C2C3CCCC3=C3CCCC3C2C(=O)N1c1ccccc1 (stereo not drawn)	none
O=C(Nc1ccccc1N(C(=O)c1ccco1)S(=O)(=O)c1cccs1)c1ccco1	CYP2C9 inhib 75
CCOC(=O)c1nnn(-c2nonc2-c2ccccc2)c1C	none
O=C(CCNS(=O)(=O)c1ccc(Cl)cc1)NCc1ccccn1	none
COc1cccc(C(=O)Nc2nc(-c3ccc(S(=O)(=O)N4CCOCC4)cc3)cs2)c1	CYP2C9 inhib 83 (no result: Cav32 inh)
CCOC(=O)C(Sc1ncn[nH]1)c1ccccc1 (stereo not drawn)	CYP2C19 inh 64
O=C(c1cc2ccccc2oc1=O)N(Cc1ccc2c(c1)OCO2)Cc1ccco1	CYP2C9 inhib 92.1, CYP2C19 inh 96.5
c1ccc(-c2ncc(CSc3nncn3-c3ccccc3)s2)cc1	CYP2C19 inh 59
CC(NCc1ccco1)C(=O)N1CCc2ccccc2C1 (stereo not drawn)	none
COc1cc(OC)c(OC)cc1CNCCNC(=O)c1nonc1N	none
O=[N+]([O-])c1ccc(Cl)c(/C=N/NC(=S)Nc2ccccc2)c1	none
COCCCn1ccc(O)c(Cc2ccc(F)cc2)c1=O	none
CC/C(=N\NC(=O)c1ccc(-c2ccccc2)cc1)C12CC3CC(CC(C3)C1)C2	CYP2C19 inh 67
Cc1ccc(S(=O)(=O)N2CCN(Cc3cc(C(C)C)ccc3O)CC2)cc1	CYP2C9 inhib 51
CCOc1cc(S(=O)(=O)Nc2ccc(Cl)cn2)ccc1Cl	none (no result: CYP2C9 inhib, CYP2C19 inh, CYP2C9 activ, CYP2C19 activ)
c1ccc(CCNc2nc(-c3cccnc3)cs2)cc1	CYP2C9 inhib 59, CYP2C19 inh 92
O=C1c2cccnc2C(O)N1Cc1ccco1 (stereo not drawn)	none (no result: Cav32 inh)
COc1ccc(OCCC(=O)NC2=NCCS2)cc1	CYP2C19 inh 76
CCOC(=O)c1ccc(CSc2nnc(C)n2N)o1	none
COc1ccc(S(=O)(=O)NCc2ccc(C)cc2)cc1	CYP2C19 inh 99.1
C=CCNc1oc(-c2ccc(OC)cc2)nc1C#N	none
Cn1c(=O)c2c(-c3cccc(F)c3)c3c(nc2n(C)c1=O)-c1ccccc1C3O (stereo not drawn)	none
CC(=O)Nc1ccc(S(=O)(=O)N2CCC(n3cnc4cc(F)ccc43)CC2)cc1	CYP2C9 inhib 59.9
COc1ccc(CCNC(=O)Cn2c(-c3nonc3N)nc3ccccc32)cc1OC	CYP2C19 inh 89
COc1ccnc(N2CCN(c3ccccc3)CC2)c1C#N	CYP2C9 inhib 80, CYP2C19 inh 100
O/C(=C\Sc1nnc(Cc2ccccc2)o1)c1ccc(Br)cc1	CYP2C9 inhib 93, CYP2C19 inh 79
Cc1ccc(S(=O)(=O)n2nc(-c3ccc(Cl)cc3)nc2NCc2ccco2)cc1	Cav32 inh -6.6, CYP2C19 inh 68
O=C1C2CC=CCC2C(=O)N1c1ccc(OCC(O)Cn2nnc3ccccc32)cc1 (stereo not drawn)	none
CC(C)c1nc(SCC(=O)c2ccccc2)c2c(=O)n(C)c(=O)n(C)c2n1	none
CCN(CC)C(=O)CN1C(=O)C2(OCC(C)(c3ccccc3)CO2)c2ccccc21 (stereo not drawn)	CYP2C9 inhib 77, CYP2C19 inh 86
Cc1ccc(C(=O)C(C)Oc2cccc(NC(=O)c3ccco3)c2)cc1 (stereo not drawn)	none (no result: CYP2C9 inhib, CYP2C19 inh, CYP2C9 activ, CYP2C19 activ)

Screening results: PubChem, several laboratories
